Assay [1] addresses Arylsulfatase A (Homo sapiens) (UniProt P15289). Kind of assay: qHTS screen for enhancers of Arylsulfatase A (ASA1): LOPAC Validation Assay (AID 720538). In outline: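 SV40-transformed fibroblasts from an MLD patient (ASA-I179S) were treated with compound for 48 h at 37 C. They were then lysed with 0.5 mM pNCS substrate (final) for 14 h at room temperature and stopped with NaOH; signal read by fluorescence (Ex 525/Em 598 nm), with increase denoting enhanced activity.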
A general note: Quantitative high-throughput screening tests each substance at several concentrations.

Assay [2] is described as follows: qHTS for compounds that reverse cellular toxicity of Amyloid beta (A-beta) peptide in yeast: LOPAC Validation Assay (AID 720559).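 Further: plate controls were DMSO for no effect and equimolar ferric chloride plus clioquinol rescue for full effect.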 As to conditions: Potency: rescue of growth toxicity. In outline: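 Yeast expressing toxic A-beta grown with pinned compounds at 30 C for 48 hr. Growth measured as absorbance at 600 nm; data normalized to DMSO and to an equimolar FeCl3/clioquinol mixture as positive control.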

Assay [3] can be described thus: qHTS for Activators of Parkin Expression: LOPAC Validation Assay (NLuc Reporter) (AID 720572). In a few lines: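 NLuc signal, read 10 min after reagent and following a prior FLuc read, is normalized to DMSO (0) and positive controls (100%). Cells: neuronal Parkin-promoter coincidence reporter line; compounds tested 7-point, 24 h, 37 C, 5% CO2.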
A short description of assay [4]: qHTS for Activators of Parkin Expression: LOPAC Validation Assay (FLuc Reporter) (AID 720573; further: potency means the concentration at half of the fitted maximal effect). In outline:
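Neuronal cell line stably expressing FLuc/NLuc coincidence reporter under the Parkin promoter, 1,500 cells/well, dosed 24 h after seeding in 7-point series for 24 h at 37 C. FLuc luminescence read; normalized to DMSO and positive control (100%).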

Assay [5] has as its target T1, Hexokinase-4 (Homo sapiens) + Glucokinase regulatory protein (Homo sapiens) (UniProt P35557+Q14397). Kind of assay: qHTS assay for inhibitors of recombinant human GCK-GKRP interaction: Diaphorase-coupled assay (AID 743205). In a few lines:
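Compounds pre-incubated 20 min with substrate, then 10 nM GST-GCK with 10 nM FLAG-GKRP added. GCK activity coupled via G6PDH and diaphorase to resorufin (5 mM glucose, 0.4 mM ATP, 0.15 mM NADP+, pH 7.6), read kinetically over 30 minutes at Ex 525/Em 590 nm.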

Assay [6] has as its target T1, Hexokinase-4 (Homo sapiens) + Glucokinase regulatory protein (Homo sapiens). As to the kind of experiment: qHTS assay for inhibitors of recombinant human GCK-GKRP interaction: ADP-Glo assay (AID 743206).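 Further: plate controls were DMSO plus enzyme for no effect and no enzyme for full effect.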 In outline:
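Pin-transferred compounds meet a 15 nM GST-GCK/15 nM FLAG-GKRP/2 uM S6P mix (dispense concentrations). ATP is then added to 0.4 mM final with 5 mM glucose, and the reaction runs 60 min at room temperature. ADP is quantified luminescently.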

Assay [7] has the same target. As to the kind of experiment: qHTS assay for inhibitors of recombinant human GCK-GKRP interaction: HTRF assay (AID 743207).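 Further: 0% = DMSO with GCK present and -100% = DMSO wells lacking GCK.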 In outline: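 HTRF binding of 5 nM GST-GCK and 5 nM FLAG-GKRP with 2 uM S6P in pH 7.1 Hepes buffer (MgCl2, KCl, DTT, Tween 20, BSA). Anti-FLAG XL665 and anti-GST donor added, 60 min at room temperature; 665/615 nm read, normalized to with- and without-GCK controls.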

Assay [8] in a line: qHTS Assay for Identifying Gametocytocidal Compounds (AID 743244). Further: potency means the concentration at half of the fitted maximal effect.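 On max response: on the % scale 0 is the no-effect control and ±100 the full control effect; actives lower the fluorescent signal which means gametocytes are killed.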 As to conditions: P. falciparum 3D7 stage III-V gametocytes, alamarBlue, 72 h; max response: active compounds read low. In outline:
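Late gametocytes (III–V), P. falciparum 3D7; 72 h drug, then 24 h alamarBlue; resazurin reduction read by fluorescence.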

Several values for one entry are separate records, joined by “and”; a condition that tells them apart may be missing. Equal values may be shown once. Values without a mark were called inactive. Inconclusive results are not listed. Activity calls are given as the source filed them. The call rests on the fitted dose curve; in most records, active means well fitted curve in the direction sought with a large enough effect; inconclusive means small, poorly fitted or top-dose-only effect, or another doubt; inactive means no such curve, though single readings can be large; an effect the other way counts as inactive or inconclusive.

T1 sequence (P35557 whole entry, looked up): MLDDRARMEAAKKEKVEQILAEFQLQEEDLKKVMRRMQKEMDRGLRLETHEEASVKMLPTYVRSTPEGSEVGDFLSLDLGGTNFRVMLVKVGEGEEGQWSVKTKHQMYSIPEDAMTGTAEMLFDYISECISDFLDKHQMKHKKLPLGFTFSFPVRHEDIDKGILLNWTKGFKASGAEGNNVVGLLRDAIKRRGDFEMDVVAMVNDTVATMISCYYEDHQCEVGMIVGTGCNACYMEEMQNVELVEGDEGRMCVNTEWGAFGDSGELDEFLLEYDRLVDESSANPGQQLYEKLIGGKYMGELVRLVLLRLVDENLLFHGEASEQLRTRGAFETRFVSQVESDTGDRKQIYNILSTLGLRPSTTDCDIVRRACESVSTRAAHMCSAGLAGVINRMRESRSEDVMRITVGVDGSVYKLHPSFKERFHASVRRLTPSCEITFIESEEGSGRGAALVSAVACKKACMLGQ
T1 sequence (Q14397 whole entry, looked up): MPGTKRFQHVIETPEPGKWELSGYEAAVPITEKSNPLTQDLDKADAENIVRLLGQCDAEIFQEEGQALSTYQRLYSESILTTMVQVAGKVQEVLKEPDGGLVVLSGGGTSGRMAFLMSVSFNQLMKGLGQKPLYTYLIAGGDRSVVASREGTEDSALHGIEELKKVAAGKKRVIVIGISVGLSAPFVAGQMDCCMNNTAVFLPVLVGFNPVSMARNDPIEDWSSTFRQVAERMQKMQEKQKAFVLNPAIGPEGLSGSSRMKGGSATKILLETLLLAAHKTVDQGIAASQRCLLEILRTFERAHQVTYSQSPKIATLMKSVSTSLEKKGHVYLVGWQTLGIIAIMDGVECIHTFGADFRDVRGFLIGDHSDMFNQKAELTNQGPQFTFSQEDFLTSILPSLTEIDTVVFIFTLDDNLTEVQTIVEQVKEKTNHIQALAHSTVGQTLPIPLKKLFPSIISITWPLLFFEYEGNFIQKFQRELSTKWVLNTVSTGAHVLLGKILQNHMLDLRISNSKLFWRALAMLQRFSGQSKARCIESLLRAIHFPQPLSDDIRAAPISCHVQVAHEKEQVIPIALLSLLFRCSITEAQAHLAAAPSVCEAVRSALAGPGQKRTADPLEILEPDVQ
Sequence of Arylsulfatase A (Homo sapiens) (P15289 whole entry, looked up): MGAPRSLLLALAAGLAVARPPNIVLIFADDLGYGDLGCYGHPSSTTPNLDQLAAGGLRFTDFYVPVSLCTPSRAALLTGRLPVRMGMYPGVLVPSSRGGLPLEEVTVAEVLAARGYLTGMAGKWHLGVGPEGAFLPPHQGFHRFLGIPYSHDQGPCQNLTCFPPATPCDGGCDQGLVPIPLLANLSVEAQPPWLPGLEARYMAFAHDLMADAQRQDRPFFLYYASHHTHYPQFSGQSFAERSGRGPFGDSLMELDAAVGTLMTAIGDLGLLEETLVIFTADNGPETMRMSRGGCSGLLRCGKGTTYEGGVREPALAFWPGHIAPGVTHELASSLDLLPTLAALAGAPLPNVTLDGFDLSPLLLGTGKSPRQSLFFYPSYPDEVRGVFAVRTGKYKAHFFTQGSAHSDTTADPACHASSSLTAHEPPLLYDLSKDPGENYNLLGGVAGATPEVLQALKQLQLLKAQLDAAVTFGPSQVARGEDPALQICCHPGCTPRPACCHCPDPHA

Regarding `O=C(O)CC[C@@H](C(=O)O)N1C(=O)c2ccccc2C1=O`, the Potency result in assay [1], in assay [2], in assay [3], in assay [4], in assay [6] and in assay [7] was “inactive” each time. Also, the outcome in assay [5] was inactive. Further, the max response in assay [8] was -10.9%.

With `CC(C)Cc1ccc([C@H](C)C(=O)O)cc1`, the Potency entry in assay [1], in assay [2], in assay [3], in assay [4], in assay [6] and in assay [7] was “inactive” in each case. The result in assay [5] was inactive. Moreover, the max response in assay [8] was -6.28% and 20.5%.

Take `NC(=S)NCCC[C@H](N)C(=O)O`: the Potency entry in assay [1], in assay [2], in assay [3], in assay [4], in assay [6] and in assay [7] was “inactive” in each case. In addition, in assay [5], the outcome was inactive. For the same compound, the max response in assay [8] was 29.7%.

As for `CCCCCCCCCCCCCCCC(=O)OC(CC(=O)O)C[N+](C)(C)C` (centres undefined), the Potency result in assay [1], in assay [2], in assay [3], in assay [4], in assay [6] and in assay [7] was “inactive” each time. The outcome in assay [5] was inactive. In addition, in assay [8], the max response is -5.64%.

`Cn1c(=O)c2[nH]c(-c3ccccc3)nc2n(C)c1=O`: the Potency result in assay [1], in assay [2], in assay [3], in assay [4], in assay [6] and in assay [7] was “inactive” throughout. In addition, in assay [5], the result was inactive. Further, the max response in assay [8] is 16.2%.

`Fc1ccc(C(OCCCc2cnc[nH]2)c2ccc(F)cc2)cc1`: the Potency entry in assay [1], in assay [2], in assay [3], in assay [4], in assay [6] and in assay [7] was “inactive” in each case. In addition, in assay [5], the outcome was inactive.

As for `CCCCC/C=C\CC(O)/C=C/c1cccc(CC(O)CCCCO)n1` (centres undefined), the Potency result in assay [1], in assay [2], in assay [3], in assay [4] and in assay [6] was “inactive” each time. Besides, in assay [5], the result was inactive.

For `C[C@@H](CN1CCC(Cc2ccccc2)CC1)[C@@H](O)c1ccc(O)cc1`, the Potency entry in assay [1], in assay [2], in assay [3], in assay [4], in assay [6] and in assay [7] was “inactive” in each case. In addition, in assay [5], the outcome was inactive. Further, the max response in assay [8] is 31%.

In the case of `COc1ccc(NC(=O)/C=C/c2ccc(Cl)cc2)cc1`, the Potency entry in assay [1], in assay [2], in assay [3], in assay [6] and in assay [7] was “inactive” in each case. Besides, in assay [4], the Potency is 1030 nM (active). The result in assay [5] was inactive. Moreover, the max response in assay [8] is 30.8%.

Turning to `CCOC(=O)N1CCN(/[N+]([O-])=N/Oc2ccc([N+](=O)[O-])cc2[N+](=O)[O-])CC1`, the Potency result in assay [1], in assay [2], in assay [3], in assay [4], in assay [6] and in assay [7] was “inactive” in each case. Further, the outcome in assay [5] was inactive.

As to `O=c1[nH]c2cc(C(F)(F)F)ccc2n1-c1cc(C(F)(F)F)ccc1O`, the Potency entry in assay [1], in assay [2], in assay [3], in assay [4], in assay [6] and in assay [7] was “inactive” throughout. For the same compound, the result in assay [5] was inactive.

Regarding `CSc1ccccc1N1CCN(CCCCCC(=O)NC2CCCc3ccccc32)CC1` (centres undefined), the Potency entry in assay [1], in assay [2], in assay [3], in assay [4], in assay [6] and in assay [7] was “inactive” each time. Besides, in assay [5], the outcome was inactive. For the same compound, in assay [8], the max response is 6.9%.

`Nc1nc(Nc2ccccc2)nc2c1ncn2[C@@H]1O[C@H](CO)[C@@H](O)[C@H]1O`: the Potency result in assay [1], in assay [2], in assay [3], in assay [4], in assay [6] and in assay [7] was “inactive” throughout. Besides, the outcome in assay [5] was inactive. For the same compound, in assay [8], the max response was 17.1%.

`C=CC(N)CCC(=O)O` (centres undefined): the Potency result in assay [1], in assay [2], in assay [3], in assay [4], in assay [6] and in assay [7] was “inactive” in each case. In assay [5], the result was inactive. Moreover, the max response in assay [8] was -1.49% and -10.7%.

As to `Cc1ccc(S(=O)(=O)/C=C/C#N)cc1`, the Potency entry in assay [1], in assay [2], in assay [3], in assay [4], in assay [6] and in assay [7] was “inactive” in each case. Also, the result in assay [5] was inactive. In assay [8], the Potency is 3550 nM (active).

`N[C@@H](CC(=O)O)C(=O)O`: the Potency result in assay [1], in assay [2], in assay [3], in assay [4], in assay [6] and in assay [7] was “inactive” each time. For the same compound, the outcome in assay [5] was inactive. Besides, in assay [8], the max response was 20.5%.

`OC[C@H]1O[C@@H](n2cnc3c(NC4CCCCC4)ncnc32)[C@H](O)[C@@H]1O`: the Potency entry in assay [1], in assay [2], in assay [3], in assay [4], in assay [6] and in assay [7] was “inactive” each time. Further, the outcome in assay [5] was inactive. Besides, the max response in assay [8] was 8.7%.

Turning to `O=C(c1ccc(Cl)cc1)N1CCN(c2ccc([N+](=O)[O-])c3ncccc23)CC1`, the Potency result in assay [1], in assay [2], in assay [3], in assay [4] and in assay [7] was “inactive” in each case. In addition, the result in assay [5] was inactive. Further, the max response in assay [8] is -0.851%.

Take `CO/N=C(\C(=O)N[C@@H]1C(=O)N2C(C(=O)O)=C(COC(C)=O)CS[C@H]12)c1csc(N)n1`: the Potency result in assay [1], in assay [2], in assay [3], in assay [4], in assay [6] and in assay [7] was “inactive” each time. For the same compound, the outcome in assay [5] was inactive. For the same compound, the max response in assay [8] is 5.62%.

On to `S=C(S)OC1CC2CC1C1CCCC21` (centres undefined), for which the Potency result in assay [1], in assay [2], in assay [3], in assay [4] and in assay [7] was “inactive” in each case. In addition, the outcome in assay [5] was inactive. In assay [8], the max response is 22.6%.

As for `CCc1c(C(=O)NCCc2ccc(N3CCCCC3)cc2)[nH]c2ccc(Cl)cc12`, the Potency entry in assay [1], in assay [2], in assay [3], in assay [4] and in assay [6] was “inactive” in each case. Moreover, the outcome in assay [5] was inactive. Also, the max response in assay [8] is 11.6%.

For the compound `C=CC(=O)c1ccc(CCCCCC)cc1`, the Potency entry in assay [1], in assay [2], in assay [3], in assay [4], in assay [6] and in assay [7] was “inactive” throughout. The result in assay [5] was inactive. For the same compound, the max response in assay [8] is 6.31%.

`OCC1O[C@H](O)C(Cl)C(O)C1O` (some centres undefined): the Potency entry in assay [1], in assay [2], in assay [3], in assay [4] and in assay [7] was “inactive” throughout. Besides, in assay [5], the result was inactive. In assay [8], the max response is 14.4%.

Take `CN1CCc2cccc3c2C1Cc1ccc(O)c(O)c1-3` (centres undefined): the Potency entry in assay [1], in assay [2], in assay [3], in assay [4], in assay [6] and in assay [7] was “inactive” in each case. Also, the result in assay [5] was inactive. For the same compound, the Potency in assay [8] is 562 nM (active).

Take `COc1ccc2c(c1)CCC1C2CC[C@@]2(C)C1CC[C@@H]2NCCCCCCN1C(=O)CCC1=O` (some centres undefined): the Potency result in assay [1], in assay [2], in assay [3], in assay [4] and in assay [7] was “inactive” throughout. Further, the outcome in assay [5] was inactive.

For the origin of these results see PubChem BioAssay (NCATS).
